Sfp inh – qHTS Assay for Inhibitors of Bacillus subtilis Sfp phosphopantetheinyl transferase (PPTase) | 4'-phosphopantetheinyl transferase ffp (Bacillus subtilis), Q9F4F7 | Biochemical Sfp PPTase activity, qHTS | Potency, µM, for the others: largest response in the series, negative = inhibition, hits mostly inhibitors | actives 3.5% (n = 310,000);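 also: the enzyme is Sfp with the accession as filed and its product quenches rhodamine fluorescence; 0% = enzyme reaction without inhibitor and -100% = no enzyme wells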
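Fluorescence-quenching assay: 15 nM Sfp-PPTase preincubated 15 min at room temperature with compound, then 5 uM rhodamine-CoA and 12.5 uM BHQ-2-labelled YbbR peptide added. Fluorescence (ex 525/em 598 nm) read at start and after 30 min; difference gives rate.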
Tau fibril FP – qHTS for Inhibitors of Tau Fibril Formation, Fluorescence Polarization; K18 P301L tau heparin fibrillization, Alexa594 FP, 6 h; actives 0.39% (n = 280,000); AID 1468, 2008; Potency, µM (top dose mostly 57.7 µM), inactives show at the highest dose activity, negative = inhibition, most hits filed as inhibitors; also: nearly all actives have a fitted effect of over 55% in size
Target sequence (P10636 561-689 P618L limits assumed): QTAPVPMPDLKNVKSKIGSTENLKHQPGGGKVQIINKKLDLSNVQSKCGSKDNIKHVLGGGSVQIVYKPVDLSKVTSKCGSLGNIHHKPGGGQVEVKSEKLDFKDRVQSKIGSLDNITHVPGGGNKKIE
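Human tau K18 […] P301L fragment, 15 uM unlabeled plus 0.24 uM Alexa 594-labeled tau (final), with compound and 20 uM heparin in 100 mM sodium acetate pH 7; 6 hr at 37 C, then Alexa 594 FP read.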
Tau ThT inhib – qHTS for Inhibitors of Tau Fibril Formation, Thioflavin T Binding; Microtubule-associated protein tau (Homo sapiens), P10636; Potency, µM (doses to about 57.4 µM), inactives show at the highest dose activity, negative = inhibition, most hits filed as inhibitors; actives 2.1% (n = 270,000); recombinant tau K18 P301L, heparin-induced fibrillization, ThT fluorescence; also: nearly all actives have a fitted effect of over 55% in size
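Recombinant human tau K18 fragment […] carrying P301L, 15 uM unlabeled plus 0.24 uM Alexa 594-labeled, was fibrillized with 20 uM heparin in 100 mM sodium acetate pH 7 for 6 hr at 37 C; 30 uM ThT fluorescence read after 1 hr.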
Tau fluor counter – Counterscreen qHTS for Inhibitors of Tau Fibril Formation, Fluorescence Polarization; tau K18 P301L Alexa594 fluorescence, heparin fibrillization; Potency, µM (titrated, usually from 57.7 µM), inactives show at the top dose activity change, negative = decrease; AID 1463, 2008; actives 0.93% (n = 280,000); also: nearly all actives have a fitted effect of over 55% in size
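Human tau K18 P301L (15 uM unlabeled, 0.24 uM Alexa 594-labeled) in 100 mM sodium acetate pH 7 with 20 uM heparin, 6 hr at 37 C. ThT 30 uM added, 1 hr ambient; Alexa 594 FP and total fluorescence read at 555/632 nm.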
VDR inhibitor – Inhibitors of the vitamin D receptor (VDR): qHTS | Potency, µM, for inactives: max response, negative = inhibition, most hits filed as inhibitors | actives 0.93% (n = 400,000) | VDR-SRC2-3 peptide fluorescence polarization, 2 h | Vitamin D3 receptor (Homo sapiens), P11473
Target sequence (P11473 whole entry, looked up): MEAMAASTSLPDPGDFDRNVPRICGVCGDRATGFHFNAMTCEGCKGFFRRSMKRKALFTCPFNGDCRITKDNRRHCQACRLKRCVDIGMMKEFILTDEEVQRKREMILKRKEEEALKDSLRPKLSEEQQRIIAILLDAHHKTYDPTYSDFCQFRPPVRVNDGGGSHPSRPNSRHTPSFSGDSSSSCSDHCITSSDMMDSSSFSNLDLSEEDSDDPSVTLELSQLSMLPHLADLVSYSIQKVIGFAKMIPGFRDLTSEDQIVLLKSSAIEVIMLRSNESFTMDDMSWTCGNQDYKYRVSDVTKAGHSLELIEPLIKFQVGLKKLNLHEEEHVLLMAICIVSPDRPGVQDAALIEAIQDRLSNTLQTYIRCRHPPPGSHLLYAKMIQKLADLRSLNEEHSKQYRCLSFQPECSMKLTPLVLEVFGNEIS
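Fluorescence polarization assay measuring small-molecule disruption of VDR binding to the coregulator peptide SRC2-3. Compounds were pin-transferred (23 nl) into the reagent mix and incubated 2 h at room temperature before reading.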
PLK1 PBD block – qHTS for Inhibitors of PLK1-PDB (polo-like kinase 1 - polo-box domain): Primary Screen | Serine/threonine-protein kinase PLK1 (Homo sapiens), P53350 | Plk1 PBD binding of FITC phosphopeptide, fluorescence polarization | Potency, µM, for the others: max response, negative = inhibition, usual class: inhibitors | actives 2.8% (n = 360,000) | AID 720504, 2013; also: series mostly up to about 57 µM; nearly all actives have a fitted effect of over 65% in size
* marks the source's active call; other numbers are inactive results; ? = inconclusive; / = not tested or not shown; [ ] = dose if it differs, or a comment. In the library only some 6% were active in any assay of this set; here they are far more common. Calls follow the shape of the dose curve; as a rule, active = well fitted curve in the direction sought with a large enough effect; inconclusive = small, poorly fitted or top-dose-only effect, or another doubt; inactive = no such curve, though single readings can be large; an effect the other way counts as inactive or inconclusive. Unless noted, % is scaled to controls: 0 for no effect and ±100 for the full control effect; potency is read from the fitted curve at half-maximal effect.

SMILES	Sfp inh	Tau fibril FP	Tau ThT inhib	Tau fluor counter	VDR inhibitor	PLK1 PBD block
Cc1ccc2c(C(=O)CN3CCC4(CC3)OCCO4)c(C)[nH]c2c1	18%	13%	-12%	-6%	4%	-2%
CCNC(=O)C1CCCN(C(=O)c2cccc(Cl)c2)CC1 (stereo not given)	/	/	/	/	/	6%
O=C1Nc2ccccc2-n2nnnc2C1N1CCN(CCN2CCOCC2)CC1 (stereo not given)	/	/	/	/	/	-1%
Cc1c(Cc2ccccc2)sc(NC(=O)c2ccco2)c1C(N)=O	-9%	-4%	-4%	-15%	-4%	-5%
CCOC(=O)c1ccc(NC(=O)C2CCN(C(=O)N3CC(C)Oc4ccc(C)cc43)CC2)cc1 (stereo not given)	/	15%	?	-27%	-6%	/
O=C(O)CSc1ncnc2c1sc1nc(-c3ccccc3)c3c(c12)CCC3	5%	5%	/	?	-11%	30µM*
Cc1ccc(S(=O)(=O)Cc2cc(F)c([N+](=O)[O-])cc2[N+](=O)[O-])cc1	-2%	/	/	/	-8%	2.4µM*
CN1CCN(CCOCCOc2ccc(Br)cc2Cl)CC1	56µM*	/	/	/	18%	4%
CCc1c(C)nc(N2CCN(c3ccc(F)cc3)CC2)[nH]c1=O	10%	/	/	/	-9%	-7%
CC1(C)CC(=O)C2=C(C1)O[C@@]1(c3ccsc3)Cc3cc(C#N)ccc3C2O1	-2%	/	/	/	/	/
CCCCCNC(=O)C1C(=O)Nc2ccccc2C(=O)N1c1ccc(OC)cc1 (stereo not given)	/	/	/	/	/	0%
CC(=O)N1CC2(CC2)CC1c1ccccc1 (stereo not given)	17%	8%	-3%	1%	/	/
Cc1ccc(Nc2nnns2)cc1C	22µM*	-8%	?	-8%	45µM*	27µM*
O=C(/C=C/Sc1ccccc1)c1ccc(Cl)cc1	-7%	-9%	?	-10%	56µM*	-16%
COc1ccc(-c2nsc(NC(=O)c3ccccc3Br)n2)cc1	/	?	18%	?	3%	/
CN(C)CC1CC/C(=C\c2ccc(O)cc2)C1=O (stereo not given)	/	/	/	/	22µM*	6.7µM*
NC(=O)CC(NC(=O)c1ccccc1)c1ccc(NCCc2ccc(Cl)cc2)c([N+](=O)[O-])c1 (stereo not given)	-27%	-12%	13µM*	?	-13%	-10%
CNc1cccc(-c2ccc(N3CCN(C)CC3)nc2)n1	/	/	/	/	/	-8%
O=C(NCc1ccc(F)cc1Cl)c1ccc(CSCc2ccccc2Cl)o1	/	-6%	-2%	-18%	2%	/
CCc1ccc2oc(C(=O)Nc3ccccc3OC)cc(=O)c2c1	/	-9%	-5%	-4%	9%	/
CCOC(=O)C1=NNC(C(=O)OCC)C1c1ccccc1 (stereo not given)	/	/	/	/	-8%	-8%
CC(C)(C)S(=O)(=O)/C(C#N)=C/c1cccn1S(=O)(=O)c1ccccc1	/	/	/	/	/	1%
O=c1ccc(NS(=O)(=O)c2ccccc2Cl)cn1Cc1ccc(Cl)c(Cl)c1	15%	8%	-10%	-15%	16µM*	-6%
COC(=O)c1[nH]c(C)c(/C(O)=C2\C(=O)C(=O)N(CCCN3CCOCC3)C2c2ccccn2)c1C (stereo not given)	50µM*	-9%	?	-22%	8%	-16%
C/C(=N\NC(=O)c1ccncc1)c1cccnc1	-2%	/	/	/	8%	-2%
SMILES	Sfp inh	Tau fibril FP	Tau ThT inhib	Tau fluor counter	VDR inhibitor	PLK1 PBD block
CSc1nnc2c3cc(C)ccc3n(Cc3ccccc3)c2n1	56µM*	0%	?	-4%	-14%	-9%
CC(C)C1NC2(C(=O)c3ccccc3C2=O)C2C(=O)N(c3ccc(F)cc3)C(=O)C12 (stereo not given)	25µM*	0%	-19%	-16%	-6%	?
CCN(CC)c1ccc(/C=N/Nc2nc3ccccc3[nH]2)cc1	-8%	?	3.2µM*	7.9µM*[quencher]	7%	-6%
Cc1ccc2occ(CC(=O)Nc3ccc(Cl)c(C(F)(F)F)c3)c2c1	/	14µM*	0%	?	-12%	/
CCn1c(-c2ccccc2)c(C(=O)CCl)c2ccccc21	-2%	10%	?	-7%	?	?
CC(=O)N1CCN(C(=O)c2ccc(-c3ccccc3Cl)o2)CC1	/	/	/	/	-26%	-9%
Cc1cc(C)cc(N2C(=O)CC(c3ccc(C(F)(F)F)cc3)C3=C2COC3=O)c1 (stereo not given)	/	-8%	-2%	-11%	4%	/
COc1ccc(-c2[nH]c(-c3ccc4c(c3)OCO4)nc2-c2ccccc2)cc1	8%	9%	?	14µM*[quencher]	8%	-7%
COc1ccc(Nc2nc(-c3ccccc3)nc3ccccc23)c(OC)c1	5%	8%	?	25µM*[quencher]	-16%	-5%
Cc1cc2c(NC(=O)Nc3ccc(F)cc3)cccc2nn1	35µM*	?	?	-27%	25%	-4%
O=C(COc1ccc(Cl)cc1)NCCc1csc(-c2ccc(C(F)(F)F)cc2)n1	/	0%	-4%	-11%	-1%	/
O=C(CC1OC(=O)c2ccccc21)Nc1ccccc1N1CCOCC1 (stereo not given)	2%	-6%	-17%	-12%	-4%	-9%
CN(C)CCOCCOc1ccccc1-c1ccccc1	79µM*	4%	2%	-6%	6%	1%
CC(=O)Nc1ccc(-c2csc(N/N=C(/C)c3ccccc3)n2)cc1	40µM*	?	/	11µM*[quencher]	?	-25%
Cc1cccc(C(=O)N/C(=C/c2ccco2)C(=O)N2CCCCCC2)c1	50µM*	/	/	/	12%	1%
Cc1cc(/C([O-])=C(/C(=S)Nc2ccc(F)cc2)[n+]2ccccc2)c(C)n1Cc1ccccc1Cl	-15%	-5%	?	-15%	2%	-12%
Cc1ccccc1NC1=C/C(=N\S(=O)(=O)c2cccs2)c2ccccc2C1=O	-18%	-11%	8.9µM*	?	-4%	19µM*
CCCCNC(=O)c1ccc(NS(=O)(=O)c2ccc3[nH]c(=O)[nH]c3c2)cc1	-10%	/	/	/	9%	8%
CN(c1ccccc1)S(=O)(=O)c1ccc(Cl)c(C(=O)OCC(=O)c2c(N)n(C)c(=O)n(C)c2=O)c1	/	/	/	/	-4%	-8%
CCCCCC1CC1C(=O)N/N=C/c1ccc(N(C)C)cc1 (stereo not given)	-16%	4%	16µM*	?	-4%	-6%
COc1ccc(-n2nnnc2S(=O)(=O)Cc2ccc(C(=O)O)cc2)cc1	-5%	-9%	?	4%	?	30µM*
